Compound activity (PubChem)
Bead autofluor – compound fluorescence in toxin protease inhibitor counterscreen | compound autofluorescence counterscreen, microsphere flow cytometry; active compounds read high | fluorescence intensity (concentration not given with the values) | actives 3.1% (n = 360,000); in the data active = fluorescence intensity above about 16000; inconclusive = no clear call, values can overlap the other calls
CCHFV vOTU inh – CCHFV vOTU protease inhibition; actives 0.55% (n = 370,000); Pep-AMC fluorescence; inhibition, % at 11.5 µM; in the data active = inhibition above about 30%; also: 0% = vehicle wells with enzyme and 100% = no enzyme wells
BoNT A protease – blocks Botulinum neurotoxin A light chain protease; multiplex microsphere protease substrate cleavage, flow cytometry; actives 0.17% (n = 360,000); inhibition, % at 10 µM; also: plate controls were buffer without enzyme for full effect and enzyme alone for no effect
BoNT-F LC inh – BoNT F light chain protease inhibition. Multiplex microsphere protease cleavage assay, flow cytometry. inhibition, % at 10 µM. actives 0.22% (n = 360,000); in the data active = inhibition above about 35%, passing the limit was not always enough; inconclusive = no clear call, values can overlap the other calls; also: plate controls were buffer without enzyme for full effect and enzyme alone for no effect
Anthrax LF prot – blocks Bacillus anthracis lethal factor protease. P15917. multiplex microsphere protease cleavage assay, LF. AID 588501. actives 0.12% (n = 360,000). inhibition, % at 10 µM; also: plate controls were buffer without enzyme for full effect and enzyme alone for no effect
3CLpro inhibitor – SARS-CoV 3CLpro protease inhibition. recombinant SARS-CoV 3CLpro, quenched FRET peptide cleavage. inhibition, % at 6 µM. actives 0.14% (n = 290,000); in the data active = inhibition above about 12%
* = called active by the depositor; ? = inconclusive; · = no result given. Shown are actives, neighbours in structure and some others; about 3.9% of the full set was active somewhere. Rule as the data show it, unless noted: active = inhibition above about 30%; inconclusive = no clear call, values can overlap the other calls; inactive = below that.

SMILES | Bead autofluor | CCHFV vOTU inh | BoNT A protease | BoNT-F LC inh | Anthrax LF prot | 3CLpro inhibitor
CC1(C)SC(=S)N(Cc2ccc3c(c2)OCO3)C1N(O)C(=O)NC1CCCCC1 (centres undefined) | ? | 16 | -3 | -32 | -11 | 2
O=C(c1cc(C2CC2)nc2ccc(Br)cc12)N1N=C(C(F)F)CC1(O)C(F)F (centres undefined) | 22047* | 12 | 2 | -1 | -2 | 4
Cc1nn(C)c(Cl)c1NC(=O)OCc1ccc(Cl)cc1Cl | 23382* | 10 | ? | -6 | -5 | 5
Cc1nc(N2CCCCC2)c2c(C)c(C(=O)Nc3ccc4c(c3)OCCO4)sc2n1 | 3968 | 7 | 1 | 0 | 0 | 10
O=C(Cc1cccs1)NCc1ccccc1F | 21726* | -5 | -5 | -5 | 0 | 0
CCCCn1c(CN(C)Cc2ccccc2)nc2c1c(=O)n(C)c(=O)n2C | 19708* | 14 | 0 | -2 | -6 | -5
O=C(OCC1OC(n2cnc3c(N(C(=O)c4ccccc4)C(=O)c4ccccc4)ncnc32)C(O)C1F)c1ccccc1 (centres undefined) | 24792* | · | -4 | -7 | -2 | 1
Cc1ccc2nc(N/N=C/c3ccccc3C#N)nc(-c3ccccc3)c2c1 | 17384* | · | -2 | -5 | -3 | 2
CCC(C)(C)NC(=O)CN(Cc1cccs1)C(=O)CNS(=O)(=O)c1ccc(C)cc1 | 16739* | 4 | -1 | -2 | -3 | 2
CN1CCN(S(=O)(=O)c2ccc(NC(=O)c3csc4ccccc34)cc2)CC1 | 16528* | · | ? | -1 | -4 | -1
C=C(C)CSc1nc2sc3c(c2c(=O)n1C1CCCCC1)CCN(C)C3 | 7245 | -49 | 33* | -4 | 13 | 3
N/C(CS(=O)(=O)c1ccc(F)cc1)=N\O | · | -4 | · | · | · | -4
CC1CCCC(NC(=O)COC(=O)Cc2ccc(Cl)cc2)C1C (centres undefined) | 3543 | 5 | 0 | -5 | 3 | ·
CCCN1CCc2c(sc(NC(=S)NC(=O)c3ccccc3)c2C#N)C1 | 2843 | 3 | 58* | -105 | -65 | -22
COc1ccc(NC(=O)C2(c3ccc(NC(=O)c4ccc(OC(C)=O)cc4)cc3)CCCC2)cc1 | 20395* | -10 | 1 | 1 | 0 | 1
COc1ccc(CNc2nc3c(c(=O)n(Cc4ccc(F)cc4)c(=O)n3C)n2C)cc1 | 21752* | -6 | ? | -1 | -5 | 2
O=C(CCNc1n[nH]c(=O)[nH]c1=O)N/N=C/c1ccc(C(F)(F)F)cc1 | 4693 | -4 | 0 | 0 | 0 | -2
NC1=C(c2ccccc2)C(=O)NC1=O | 3772 | -11 | -2 | -31 | -2 | 0
Cc1ccc(/C(O)=C2\C(=O)C(=O)N(CCCN3CCOCC3)C2c2ccccc2F)cc1 (centres undefined) | 2882 | -3 | 0 | 0 | -1 | ·
CCOCCCn1c(SCC(=O)NCc2ccco2)nc2c(sc3ccccc32)c1=O | 9584 | 1 | 0 | 6 | -11 | 4
COc1cc(C2c3c(n[nH]c3C)C(=O)N2c2ccc(C)cc2)ccc1O (centres undefined) | 9173 | -2 | 0 | 0 | -10 | 3
CCOC(=O)c1ccc(NC(=O)CSC2=NC(=O)C(CC)C(=O)N2)cc1 (centres undefined) | 16464* | -8 | 0 | -2 | -2 | 5
COC(=O)CSc1nc2nc(C)c(Br)cc2[nH]1 | 9087 | 2 | 0 | -1 | -12 | 6
Cc1ccccc1NC(=O)c1ocnc1C | 5817 | -1 | 0 | -7 | 4 | 0
O=C(CSc1nnc(C2CC2)n1CC1CCCO1)Nc1ccc(Cl)cc1 (centres undefined) | 5452 | 0 | 0 | -2 | -2 | -4
SMILES | Bead autofluor | CCHFV vOTU inh | BoNT A protease | BoNT-F LC inh | Anthrax LF prot | 3CLpro inhibitor
COc1ccc(C(=O)c2c(N)sc3c2CCN(C)C3)cc1 | 4611 | -12 | 34* | -51 | -7 | -1
CC1CCCN(C(=O)c2ccc3c(=O)n(Cc4ccc5c(c4)OCO5)c(=S)[nH]c3c2)C1 (centres undefined) | 22529* | -4 | 0 | -2 | 1 | -5
Cc1ccc(C(=S)NCS(=O)(=O)c2ccc(C)cc2)cc1 | 23970* | 6 | -2 | -4 | -2 | -4
CC1CCC2(CC1)CCN(CCCOC(=O)NCc1ccc(Cl)cc1)C2=O (centres undefined) | · | 12 | · | · | · | ·
O=S1(=O)c2ccc(N3CCCC3)cc2Oc2ccccc2CN1Cc1cn(Cc2ccccc2C(F)(F)F)nn1 | · | 6 | · | · | · | ·
c1csc(CN2CCOCC2)c1 | 9556 | 6 | -6 | -30 | -8 | 3
CC(CNC(=O)C1CCCCC1C(=O)O)c1ccccc1 (centres undefined) | 22629* | 18 | 1 | 2 | -3 | 4
O=C(CCc1ccc(S(=O)(=O)N2CCOCC2)cc1)Nc1c(F)cccc1F | 4735 | 5 | 0 | 2 | 4 | ·
O=C(CCS(=O)(=O)c1ccccc1)Nc1ccc(F)cc1F | · | -2 | · | · | · | ·
CN1C(=S)SC(N(O)C(=O)NC2CCCCC2)C1(C)C (centres undefined) | 21404* | -4 | ? | 7 | 1 | -1
O=C(c1cccn2c(=O)c3cc(Cl)ccc3nc12)N1CCC2(CC1)OCCO2 | 7986 | -40 | 0 | -9 | -2 | 1
COC(=O)C1=C(C)C(c2cccs2)NC(=O)N1C (centres undefined) | 16502* | -10 | ? | 0 | -3 | 2
Cn1c(SCc2ccc(Br)cc2)nnc1-c1cccs1 | 16457* | 25 | 1 | 3 | -4 | -2
Cc1ccc2nc(N3CCOCC3)c(C=O)c(=O)n2c1 | 4982 | 1 | 0 | 5 | -1 | -1
Cc1nnc(NC(=O)C2CCCC2)s1 | 5972 | 2 | 1 | -2 | 0 | -3
CCOP(=S)(OCC)N1CCOCCOCCN(P(=S)(OCC)OCC)CCOCCOCC1 | 4136 | 6 | 0 | -7 | -3 | 0
CC(=O)N1CC23C=CC(CC2CC12CCCCCC2)O3 (centres undefined) | 4668 | 2 | 0 | 3 | -10 | 5
CC(=O)Oc1ccc2oc3c(c2c1)C(=O)CCC3 | 23365* | 0 | -2 | -4 | -1 | -1
COc1ccc(CNCC#Cc2ccccc2)c(OC)c1 | · | 3 | · | · | · | ·
Cn1cc([N+](=O)[O-])c(C(=O)N2CCCCCC2)n1 | 5354 | -4 | 0 | 1 | 2 | -1
COC(=O)c1c(NC(=O)CCCC(=O)O)sc2c1CCC2 | 22669* | -6 | -1 | 1 | 0 | -1
O=S(=O)(c1ccccc1F)N1CCC(c2nc3ccccc3o2)CC1 | · | -5 | · | · | · | ·
COc1cccc(NC(=O)Cn2c(SCC(=O)N3CCOCC3)nc3ccccc32)c1 | 16158* | -6 | ? | -2 | -5 | 2
CCCCSc1nc2sc3c(c2c(=O)n1-c1ccccc1)CCN(C)C3 | 4210 | -11 | 52* | 21 | 14 | -3
CC1(C)CC(=O)C(CS(=O)(=O)c2ccccc2)=C(Cl)C1 | 6164 | -8 | -2 | -8 | -4 | 1
COc1cc2c(cc1OC)CN(CC(=O)Nc1ccc3c(c1)OC(F)(F)O3)CC2 | 24021* | -2 | ? | -8 | -2 | 5
CN(C)/C=C1\C(=O)N(c2ccc(Oc3ccccc3)cc2)CS1=O (centres undefined) | 22670* | 4 | 1 | 1 | -1 | 2
